Laboratory results as given in PubChem BioAssay (Tox21).
“And” between values parts separate entries of the source, which are not always exact repeats. Equal entries are not always repeated. A number with no mark means an inactive call. Inconclusive results are not listed. A call without a number means that no potency is given here. The source made the active and inactive calls. Unless noted, the call rests on the fitted dose curve; in most records, active means well fitted curve in the direction sought with a large enough effect in the repeat runs; inconclusive means weak or mixed curves; inactive means no such curve, though single readings can be large; an effect the other way counts as inactive or inconclusive.

Experiments:
[1] = qHTS assay for small molecules that induce genotoxicity in human embryonic kidney cells expressing luciferase-tagged ATAD5 (AID 651632); further: nearly all actives have a fitted effect of over 15% in size; further: potency means the concentration at half of the fitted maximal effect
How it was run: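 Genotoxicity read-out via ATAD5-luciferase: HEK293T cells, 16 hr compound incubation at 37C, Amplite detection.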

[2] = qHTS assay for small molecule agonists of the p53 signaling pathway - cell viability (AID 651633; calls by dose curve; further: nearly all actives have a fitted effect of over 30% in size; further: potency means the concentration at half of the fitted maximal effect)
How it was run: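 p53RE-bla cells were treated with compound for 16 hours at 37 C. Cytotoxicity was then measured as CellTiter-Glo luminescence after 30 min at room temperature.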

[3] = qHTS assay for small molecules that induce genotoxicity in human embryonic kidney cells expressing luciferase-tagged ATAD5 - cell viability (AID 651634; calls by dose curve; further: nearly all actives have a fitted effect of over 25% in size; further: potency means the concentration at half of the fitted maximal effect)
How it was run: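 Live-cell protease activity (CellTiter-Fluor, fluorescence) indicates viability. HEK293T cells with luciferase-tagged ATAD5; 15.5 hr compound treatment at 37C.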

[4] = qHTS assay for small molecule disruptors of the mitochondrial membrane potential - cell viability (AID 720634; calls by dose curve; further: nearly all actives have a fitted effect of over 20% in size; further: potency means the concentration at half of the fitted maximal effect)
How it was run: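 Human hepatoma HepG2 cells were treated for 1 hr with test chemicals, then given m-MPI dye and CellTiter-Glo. Cell viability reflects luminescence proportional to cellular ATP.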

[5] = qHTS assay to test for compound auto fluorescence at 590 nm (red) in HepG2 cells (AID 720674)
How it was run: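 HepG2 cells, 2,000 per well in MEM with 10% FBS, attached overnight at 37 C, then got 23 nL compound or DMSO. After 1 hr at 37 C, 5% CO2, red fluorescence was read at 540/590 nm against Rose Bengal sodium as reference.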

[6] = qHTS assay to test for compound auto fluorescence at 535 nm (green) in HepG2 cells (AID 720675)
[7] = qHTS assay to test for compound auto fluorescence at 460 nm (blue) in HEK293 cells (AID 720678)
How it was run: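 HEK293, 2,000 cells/well, 10% dialyzed FBS; attach 4-5 hr 37C; pin compound or DMSO; o/n 37C/5% CO2; fluorescence 405/460 nm; triamterene-equivalent units.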

[8] = qHTS assay to test for compound auto fluorescence at 590 nm (red) in HEK293 cells (AID 720679)
How it was run: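 Intensity at 540nm excitation and 590nm emission is reported as Rose Bengal sodium-equivalent autofluorescence. Measurements followed overnight exposure (37C, 5% CO2) of HEK293 cells, 2,000 per well, to 23 nL compound.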

[9] = qHTS assay for small molecule disruptors of the mitochondrial membrane potential (AID 720635); further: potency means the concentration at half of the fitted maximal effect
How it was run: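 HepG2 cells exposed to compound 1 hr at 37C, then Mito-MPS dye 30 min. Ratio read of aggregate (540/590 nm) versus monomer (490/535 nm) fluorescence.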

SMILES | Potency [1] | Potency [2] | Potency [3] | Potency [4] | fluorescence, relative to Rose Bengal [5] | fluorescence, % of fluorescein control [6] | fluorescence, % of triamterene [7] | fluorescence, % of fluorescent control [8] | Potency [5] | Potency [6] | Potency [7] | Potency [8] | Potency [9]
CCCCN(CCCC)CCC(O)c1cc2c(Cl)cc(Cl)cc2c2cc(C(F)(F)F)ccc12 (stereo unspecified) | inactive | inactive | inactive | inactive | 0.511% [at 18.6 µM] | 0.0229% [at 18.6 µM] | -0.234% [at 18.6 µM] | 0.217% [at 18.6 µM] |  |  |  |  | 
CNC(=S)NN | inactive | inactive | inactive | inactive |  |  |  |  | inactive | inactive | inactive | inactive | 
CC(NCCC(c1ccccc1)c1ccccc1)c1ccccc1 (stereo unspecified) | inactive | 29.8 µM (active) |  | inactive |  |  |  |  | inactive | inactive | inactive | inactive | 8.8 µM (active)
O[C@@H](c1cc(C(F)(F)F)nc2c(C(F)(F)F)cccc12)[C@H]1CCCCN1 | inactive | 21.1 µM (active) | 23.7 µM (active) |  |  |  |  |  | inactive | inactive | inactive | inactive | 
CCN(CC)CCOc1ccc(C(O)(Cc2ccc(Cl)cc2)c2ccc(C)cc2)cc1 (stereo unspecified) | inactive | 29.8 µM (active) |  | inactive |  |  |  |  | inactive | inactive | inactive | inactive | 
O=C1NC2CCCCN2C12CCN(CCCN1c3ccccc3CCc3ccc(Cl)cc31)CC2 (stereo unspecified) | inactive | inactive |  | inactive |  |  |  |  | inactive | inactive | inactive | inactive | inactive
c1cc2c3c(c1)ccc1cccc(c13)C2 | inactive | inactive | inactive |  |  |  |  |  | inactive | inactive | inactive | inactive | 62.4 µM (active)
CC(C)OC(=O)c1cc(C(=O)OC(C)C)cc([N+](=O)[O-])c1 | inactive | inactive | inactive |  |  |  |  |  | inactive | inactive |  | inactive | 
Cc1ccc(N)cc1O | inactive | inactive | inactive | inactive |  |  |  |  | inactive | inactive |  | inactive | 17.2 µM (active)
COCC(=O)O[C@]1(CCN(C)CCCc2nc3ccccc3[nH]2)CCc2cc(F)ccc2[C@@H]1C(C)C | inactive | 11.9 µM (active) | 10.6 µM (active) | 26.6 µM (active) |  |  |  |  | inactive | inactive | inactive | inactive | 3.35 µM (active)
CCN(CC)CCSC(=O)C(c1ccccc1)c1ccccc1 | inactive | inactive | inactive | inactive |  |  |  |  | inactive | inactive | inactive | inactive | 
CN(Cc1cc(Br)cc(Br)c1N)C1CCCCC1 | inactive | 29.8 µM (active) | inactive |  |  |  |  |  | inactive | inactive | inactive | inactive | 26.6 µM (active)
CCO[Si](CCCSSSSCCC[Si](OCC)(OCC)OCC)(OCC)OCC | inactive | inactive | inactive | inactive |  |  |  |  | inactive | inactive | inactive | inactive | 
Nc1ncnc2c1ncn2[C@@H]1O[C@H](COP(=O)(O)O)[C@@H](O)[C@H]1O | inactive | inactive | inactive | inactive |  |  |  |  | inactive | inactive | inactive | inactive | 
Oc1ccc(-c2ccccc2)c(Cl)c1 | inactive | 61.1 µM (active) | inactive |  |  |  |  |  | inactive | inactive |  | inactive | 8.63 µM (active)
CCCCC(CC)COC(=O)c1ccc(O)cc1 (stereo unspecified) | inactive | 54.3 µM (active) | inactive | 8.6 µM (active) and 24.3 µM (active) |  |  |  |  | inactive | inactive | inactive | inactive | 5.43 µM (active) and 6.11 µM (active)
c1ccc(Sc2ccccc2)cc1 | inactive | inactive | inactive | inactive |  |  |  |  | inactive | inactive | inactive | inactive | 
Cc1nc(Nc2ncc(C(=O)Nc3c(C)cccc3Cl)s2)cc(N2CCN(CCO)CC2)n1 | inactive | inactive |  | inactive |  |  |  |  | inactive | inactive | inactive | inactive | 
CCCCCCCCCCCCCOP(=O)(O)O | inactive | 48.6 µM (active) | inactive | inactive |  |  |  |  | inactive | inactive | inactive | inactive | 
C[Si](C)(C)Cl | inactive | inactive | inactive | inactive |  |  |  |  | inactive | inactive | inactive | inactive | 
CC(C)(c1cc(Br)c(OCCO)c(Br)c1)c1cc(Br)c(OCCO)c(Br)c1 | inactive | 47.5 µM (active) | 37.7 µM (active) | inactive |  |  |  |  | inactive | inactive |  | inactive | 5.97 µM (active)

SMILES | Potency [1] | Potency [2] | Potency [3] | Potency [4] | fluorescence, relative to Rose Bengal [5] | fluorescence, % of fluorescein control [6] | fluorescence, % of triamterene [7] | fluorescence, % of fluorescent control [8] | Potency [5] | Potency [6] | Potency [7] | Potency [8] | Potency [9]
CC(C)(C)c1cc(/C=C2\SC(=N)NC2=O)cc(C(C)(C)C)c1O | inactive | 68.6 µM (active) |  | inactive |  |  |  |  | inactive | inactive |  | inactive | 12.2 µM (active)
CC(CN(C)C)CN1c2ccccc2CCc2ccccc21 (stereo unspecified) | inactive | inactive | inactive | inactive | 0.485% [at 18.6 µM] | -0.198% [at 18.6 µM] |  | -0.076% [at 18.6 µM] |  |  |  |  | 
CCCCCCCC/C=C/CCCOC(C)=O | inactive | inactive | inactive | inactive |  |  |  |  | inactive | inactive | inactive | inactive | 
CC(C)c1ccc(O)c(C(C)C)c1 | inactive | inactive |  | inactive |  |  |  |  | inactive | inactive | inactive | inactive | 15.4 µM (active)
CCN(CC)CCOC(=O)C1(C2CCCCC2)CCCCC1 | inactive | inactive | inactive | inactive |  |  |  |  | inactive | inactive |  | inactive | 
CC(C)(C)CC(C)(C)c1ccccc1O | inactive | 43.5 µM (active) |  | 27.4 µM (active) |  |  |  |  | inactive | inactive | inactive | inactive | 2.18 µM (active)
CN(C)CCOC(c1ccccc1)c1ccccc1 (tested in a mixture with another compound) | inactive | inactive | inactive | inactive |  |  |  |  | inactive | inactive | inactive | inactive | 
CCOC(=O)[C@@](C)(N)Cc1ccc(O)c(O)c1 | inactive | inactive | inactive | inactive | -0.208% [at 18.6 µM] | -0.17% [at 18.6 µM] | 0.197% [at 18.6 µM] | 0.559% [at 18.6 µM] |  |  |  |  | inactive
CCCCNc1c(C(=O)OCC)c(C)nc2c1cnn2CC | inactive | inactive | inactive |  |  |  |  |  | inactive | inactive | inactive | inactive | 
O=C1NCCN1CCN1CCC(c2cn(-c3ccc(F)cc3)c3ccc(Cl)cc23)CC1 | inactive |  | 29.8 µM (active) | inactive |  |  |  |  | inactive | inactive | inactive | inactive | 
C=C1C(C)(C)[C@@]2(Cl)C(Cl)[C@]1(Cl)C(Cl)(Cl)C2(Cl)Cl (stereo partly specified) | inactive |  | inactive | inactive |  |  |  |  | inactive | inactive | inactive | inactive | 12 µM (active)
CCN1CCN(c2cc(-c3ccc(F)cc3)c3c(n2)CCCCCC3)CC1 | inactive |  | inactive | inactive |  |  |  |  | inactive | inactive | inactive | inactive | inactive
O=C1C=CC(=O)N1c1ccccc1 | inactive | 48.6 µM (active) |  |  |  |  |  |  | inactive | inactive | inactive | inactive | 48.6 µM (active)
Clc1ccc(C(Cn2ccnc2)OCc2c(Cl)cccc2Cl)c(Cl)c1 (stereo unspecified) | inactive |  | inactive | inactive | 0.526% [at 18.6 µM] | -0.003% [at 18.6 µM] |  | -0.295% [at 18.6 µM] |  |  |  |  | inactive
C=CC(=O)OCCC#N | inactive |  | inactive | inactive |  |  |  |  | inactive | inactive |  | inactive | 
O=Nc1ccc(NO)cc1 | inactive |  | inactive | inactive |  |  |  |  | inactive | inactive |  | inactive | 50.5 µM (active)
CCCCCCCC/C=C\CCCCCCCC(=O)NCc1ccc(O)c(OC)c1 | inactive |  | inactive | inactive |  |  |  |  | inactive | inactive |  | inactive | 11.9 µM (active)
Cc1c(C)n(Cc2ccccc2)c2ccc(C(=O)OCCN(C)C)cc12 | inactive |  | inactive | inactive |  |  |  |  | inactive | inactive |  | inactive | 
Cc1cccc(C)c1NC(=O)CN1CCN(CCCC(c2ccc(F)cc2)c2ccc(F)cc2)CC1 | inactive |  | inactive | inactive | -0.479% [at 18.6 µM] | 0.0022% [at 18.6 µM] | 0.0374% [at 18.6 µM] | 0.0665% [at 18.6 µM] |  |  |  |  | 
C=CC(=O)OCCOCC(CC)(COCCOC(=O)C=C)COCCOC(=O)C=C | 28.4 µM (active) |  | 80.2 µM (active) | inactive |  |  |  |  | inactive | inactive | inactive | inactive | inactive
